# According to PubChem BioAssay (EPA / NIEHS):
# Results filed as inconclusive are left out. Where a structure was tested more than once in an assay, its records may differ in their call. Active and inactive are the calls of the source. How the source made its calls: active means hit-call score of the fitted dose curve at least 0.9, where 1 is the maximum; inconclusive means response in the unintended direction; inactive means score below 0.9.
# Target: Peroxisome proliferator-activated receptor gamma (Homo sapiens) (UniProt P37231)
# Assay: NVS_NR_hPPARg: NovaScreen (NVS) Nuclear Receptor Binding Assay for human Peroxisome Proliferator-activated Receptor gamma (PPARg) (AID 2283370)
# Method: NVS_NR_hPPARg is a biochemical, single-readout assay that uses extracted gene-proteins in a cell-free assay. Measurements were taken 2 hours after chemical dosing in a 384-well plate.NVS_NR_hPPARg is one of one assay component(s) measured or calculated from the NVS_NR_hPPARg assay. It is designed to make measurements of fluorescent polarization, a form of binding reporter, as detected with fluorescence polarization signals by Fluorescence Polarization technology.Data from the assay component NVS_NR_hPPARg was analyzed into 1 assay endpoint. This assay endpoint, NVS_NR_hPPARg, was analyzed in the positive analysis fitting direction relative to DMSO as the negative control and baseline of activity. Using a type of binding reporter, loss-of-signal activity can be used to understand changes in the binding as they relate to the gene PPARG. Furthermore, this assay endpoint can be referred to as a primary readout, because the performed assay has only produced 1 assay endpoint. To generalize the intended target to other relatable targets, this assay endpoint is annotated to the nuclear receptor intended target family, where the subfamily is non-steroidal.
# Binding assays used specific radioligands (tritiated, iodinated) with non-radioactive competitive displacement ligands in agonist or antagonist protocols (as indicated) and various reference compounds and inhibitors to titrate specific binding to receptors and transporters. Most enzyme assays (CYPs, kinases, phosphatases, proteases, HDACs) used recombinant protein and specific substrates (fluorescence mostly, some colorimetric and radioactive) and inhibitors, followed by a biochemical separation of substrate and product. All assays for the biochemical HTS were initially run in duplicate at a single concentration (10 uM for CYP450 assays and 25 uM for all others). […] Each assay was run with positive and negative controls, and concurrent controls on every plate. The follow-up (secondary) screen tested active chemical-pairs in concentration series, as well as a few additional assays not tested in the primary screen, some selected negative inactives, and several cases re-run in the concentration series for confirmatory purposes.
# Sequence of Peroxisome proliferator-activated receptor gamma (Homo sapiens) (P37231 whole entry, looked up): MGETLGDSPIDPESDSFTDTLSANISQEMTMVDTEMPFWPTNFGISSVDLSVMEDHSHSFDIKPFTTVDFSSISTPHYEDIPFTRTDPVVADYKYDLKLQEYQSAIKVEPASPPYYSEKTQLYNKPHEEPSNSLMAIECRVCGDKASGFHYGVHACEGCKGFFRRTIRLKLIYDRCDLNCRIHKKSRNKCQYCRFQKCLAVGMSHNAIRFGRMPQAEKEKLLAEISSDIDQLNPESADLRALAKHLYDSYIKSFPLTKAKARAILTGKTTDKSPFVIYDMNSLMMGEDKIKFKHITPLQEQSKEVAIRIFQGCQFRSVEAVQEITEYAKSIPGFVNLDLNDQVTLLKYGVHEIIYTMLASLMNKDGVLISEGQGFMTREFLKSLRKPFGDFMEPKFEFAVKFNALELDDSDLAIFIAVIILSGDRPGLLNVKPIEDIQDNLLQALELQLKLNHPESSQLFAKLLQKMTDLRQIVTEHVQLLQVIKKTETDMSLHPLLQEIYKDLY
SMILES,AC50,outcome
O=C(NCO)NCO,25 µM (active),
CCC[CH2][Sn]([Cl])([Cl])[Cl],,inactive
Cc1ccccc1C(=O)Nc1cccc(OC(C)C)c1,,inactive
COP(=O)(OC)O/C(=C\Cl)c1cc(Cl)c(Cl)cc1Cl,,inactive
ClC1(Cl)C2(Cl)C3(Cl)C4(Cl)C(Cl)(Cl)C5(Cl)C3(Cl)C1(Cl)C5(Cl)C24Cl (stereo not given),,inactive
COC(=O)c1sccc1S(=O)(=O)NC(=O)Nc1nc(C)nc(OC)n1,,inactive
CCC[CH2][Sn]([CH2]CCC)([CH2]CCC)[O]C(=O)c1ccccc1,1.83 µM (active),inactive
CN(C)N=O,,inactive
O=C1C(Cl)=C(Cl)C(=O)c2ccccc21,,inactive
COP(=S)(OC)Oc1ccc(Sc2ccc(OP(=S)(OC)OC)cc2)cc1,0.13 µM (active),inactive
CC(C)(c1ccc(OCC2CO2)cc1)c1ccc(OCC2CO2)cc1 (stereo not given),,inactive
C=C(C)C(=O)[O][Sn]([CH2]CCC)([CH2]CCC)[CH2]CCC,1.62 µM (active),
C=CC#N,,inactive
CCC(C)(C)c1ccc(O)c(C(C)(C)CC)c1,,inactive
C[C@H]1CCCC(=O)CCC/C=C/c2cc(O)cc(O)c2C(=O)O1,2.15 µM (active),
CC(C)C1CCC(Cc2ccc(Cl)cc2)C1(O)Cn1cncn1 (stereo not given),,inactive
Clc1ccc(C2(Cn3cncn3)CC(Br)CO2)c(Cl)c1 (stereo not given),,inactive
CCCCCCCCc1ccc(O)cc1,,inactive
COc1cc(-c2ccc(N)c(OC)c2)ccc1N,,inactive
O=C(O)C(F)(F)C(F)(F)C(F)(F)C(F)(F)C(F)(F)C(F)(F)C(F)(F)C(F)(F)C(F)(F)C(F)(F)F,6.31 µM (active),
O=C(O)C(F)(F)C(F)(F)C(F)(F)C(F)(F)C(F)(F)C(F)(F)F,,inactive
O=C1C2(Cl)C3(Cl)C4(Cl)C(Cl)(Cl)C5(Cl)C3(Cl)C1(Cl)C5(Cl)C24Cl (stereo not given),,inactive
O=C(OC1CCCCC1)c1ccccc1C(=O)OC1CCCCC1,,inactive
CNC(=O)O/N=C/C(C)(C)S(C)=O (stereo not given),,inactive
O=C/C=C/c1ccccc1,,inactive
CC(C)(OO)c1ccccc1,,inactive
CCOP(=S)(OCC)Oc1nc(Cl)c(Cl)cc1Cl,,inactive
O=[N+]([O-])c1ccc(O)c([N+](=O)[O-])c1,,inactive
